According to PubChem BioAssay (NCI):
This is part of a sample that, as a whole, favours compounds with a hit. Of some 83,000 tested, about 20% had one in any assay.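 Method: cells in 96-well plates; compound added at one concentration; 48 h incubation; percent growth measured; values under 10 scored active.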 A number with no mark means an inactive call. Active and inactive are the calls of the source.

System: HS 578T breast
Assay: NCI-60 one-dose screen, 48 h (100 = growth as untreated, 0 = no growth, -100 = all killed)
Conditions: 10 µM unless noted

Row | SMILES | growth
1 | O=C(Nn1c(NCC(=O)N2c3ccccc3Sc3ccccc32)nnc1-c1ccc(O)cc1)c1ccccc1 | 108%
2 | N#C/C(=C\c1cccc2cnccc12)n1nnc2cccc(F)c21 | 47.1%
3 | O=C(S)CNC(=O)c1ccccc1 | 79.5%
4 | CN(C)c1ccc2nc3ccc(=[N+](C)C)c([N+](=O)[O-])c-3sc2c1 | 37%
5 | O=C1c2ccccc2NC(n2sc3ccccc3c2=O)N1c1ccccc1 (centres undefined) | 106%
6 | Cc1nc2ccccc2c(/C=C/c2ccccc2)c1C(=O)/C=C/c1ccc(C(F)(F)F)cc1 | -10.9% (active)
7 | CCOC(=O)c1nc(Nc2ccc(C(C)=O)cc2)sc1C | 105%
8 | Oc1ccc(Cl)cc1Cc1cc(Cl)cc(Cl)c1O | -14.8% (active)
9 | COc1nc2ccc(C)cc2cc1-c1nc2c(cnn2-c2ccc(Br)cc2)c(=O)[nH]1 | 34.3%
10 | CC(=O)OC[C@H]1OC(Sc2sc(C(=O)c3ccc(Cl)cc3)c(N)c2-c2nc3ccccc3s2)[C@H](OC(C)=O)[C@@H](OC(C)=O)[C@@H]1OC(C)=O (some centres undefined) | 71.4%
11 | O=C1NC(=O)C(Cn2cnc3ccccc32)N1 (centres undefined) | 107%
12 | COc1cc(/C=C/C(=O)/C=C/c2cc(OC)c3c(c2OC)OCO3)c(OC)c2c1OCO2 | 63.8%
13 | COc1c(B(O)O)cc(C)cc1-c1nc2ccc3[nH]ncc3c2c2c1CCCC2 | 18.2%
14 | CCCCCCN(CCCCCC)c1ccc(/C=C2/SC(=O)NC2=O)c(C)c1 | 86.8%
15 | COC(=O)c1ccc2[nH]c(O)c(C(=Nc3ccc(N(C)C(=O)CN4CCN(C)CC4)cc3)c3ccccc3)c2c1 | -18.2% (active)
16 | CCOC(=O)CC1C(COC(=O)NC)OC(n2cnc3c(NC(=O)Nc4ccccc4)ncnc32)C1O[Si](C)(C)C(C)(C)C (centres undefined) | 57.1%
17 | CN1C(=O)N(C)C2Nn3c(s/c(=C\c4ccccc4)c3=O)=NC21 (centres undefined) | 96.2%
18 | COc1cc(C(=O)c2cc(C)c3[nH]c4ccc(C)cc4c3c2C)cc(OC)c1OC | 43.1%
19 | CN1CCN(Cc2ccc(NC(=O)c3cncc(C#Cc4cnccc4C#N)c3)cc2C(F)(F)F)CC1 | 24%

Row | SMILES | growth
20 | CCOC(=O)/C(C#N)=C\Nc1ccc2ncnc(Nc3ccc(Cl)cc3Cl)c2c1 | 75.5%
21 | Cn1cc(C(=O)c2nc(-c3cn(C)c4ccc(F)cc34)no2)c2cc(F)ccc21 | 87%
22 | c1cc(-c2nnc(SSc3ncnc4nc[nH]c34)o2)ccn1 | 66%
23 | CN(C)CC#Cc1ccc2ncc(C#N)c(Nc3ccc(F)c(Cl)c3)c2c1 | 52.1%
24 | C#Cc1cccc(NC(=O)Nc2ccccc2NC(=O)CCl)c1 | -1.15% [8.25 µM] (active)
25 | COc1ccc2c(c1OC)C(=O)O[C@H]2[C@H]1c2c(cc3c(c2OC)OCO3)CCN1C | 96.5%
26 | Cc1ccc2c(-c3cc(-c4ccccc4)nc(N)c3C#N)cc(=O)oc2c1 | 90.2%
27 | C[C@]12CC[C@@H]3c4cc(OC(F)F)c(OS(N)(=O)=O)cc4CC[C@H]3[C@@H]1CC[C@@H]2O | 27.8%
28 | CC(=O)Oc1ccccc1C(=O)N=C1[Se]CCCN1C(=O)c1ccccc1OC(C)=O | 24.9%
29 | N#Cc1c(-c2ccc(Cl)cc2)nc2c(c(-c3ccccc3)nn2-c2ccccc2)c1-c1ccc(O)cc1 | 26.5%
30 | CC(=O)c1ccc(Nc2nc(C(C)=O)c(C)s2)cc1 | 99.5%
31 | O=C(CCCCCCSc1nc(-c2ccccc2)cc(-c2ccccc2)n1)NO | 43.1%
32 | Cc1cc(Cl)ccc1NS(=O)(=O)c1ccc(-c2cnc(C3CC3)o2)cc1 | 22.1%
33 | Brc1ccc2[nH]cc(-c3nc(-c4c[nH]c5ccncc45)cs3)c2c1 | -48.4% (active)
34 | COc1cc(C(=O)/C=C/c2c(Cl)nc3sccn23)cc(OC)c1OC | 61%
35 | N/C(=N\c1nc2ccccc2s1)NC(=O)Nc1cccc2ccccc12 | 16.6%
36 | NC1CCN(c2nc(Nc3cccc(C(F)(F)F)c3)c3c(=O)[nH]ccc3n2)CC1 | -24.5% (active)
37 | COc1ccc(/C=N/Nc2cc(=O)[nH]c3ccc(Cl)cc23)cc1 | 91.7%

System: NCI/ADR-RES ovarian
Assay: as above
Conditions: 10 µM unless noted

Row | SMILES | growth
38 | O=C(Nn1c(NCC(=O)N2c3ccccc3Sc3ccccc32)nnc1-c1ccc(O)cc1)c1ccccc1 | 93.7%
39 | N#C/C(=C\c1cccc2cnccc12)n1nnc2cccc(F)c21 | 23.8%
40 | O=C(S)CNC(=O)c1ccccc1 | 96.5%
41 | CN(C)c1ccc2nc3ccc(=[N+](C)C)c([N+](=O)[O-])c-3sc2c1 | 7.62% (active)
42 | O=C1c2ccccc2NC(n2sc3ccccc3c2=O)N1c1ccccc1 (centres undefined) | 95%
43 | Cc1nc2ccccc2c(/C=C/c2ccccc2)c1C(=O)/C=C/c1ccc(C(F)(F)F)cc1 | -1.24% (active)
44 | CCOC(=O)c1nc(Nc2ccc(C(C)=O)cc2)sc1C | 101%
45 | Oc1ccc(Cl)cc1Cc1cc(Cl)cc(Cl)c1O | 24.6%
46 | COc1nc2ccc(C)cc2cc1-c1nc2c(cnn2-c2ccc(Br)cc2)c(=O)[nH]1 | 14.2%
47 | CC(=O)OC[C@H]1OC(Sc2sc(C(=O)c3ccc(Cl)cc3)c(N)c2-c2nc3ccccc3s2)[C@H](OC(C)=O)[C@@H](OC(C)=O)[C@@H]1OC(C)=O (some centres undefined) | 78.7%
48 | O=C1NC(=O)C(Cn2cnc3ccccc32)N1 (centres undefined) | 101%
49 | COc1cc(/C=C/C(=O)/C=C/c2cc(OC)c3c(c2OC)OCO3)c(OC)c2c1OCO2 | 28.3%
50 | COc1c(B(O)O)cc(C)cc1-c1nc2ccc3[nH]ncc3c2c2c1CCCC2 | 55.7%
51 | CCCCCCN(CCCCCC)c1ccc(/C=C2/SC(=O)NC2=O)c(C)c1 | 86.7%
52 | COC(=O)c1ccc2[nH]c(O)c(C(=Nc3ccc(N(C)C(=O)CN4CCN(C)CC4)cc3)c3ccccc3)c2c1 | 83.8%
53 | CCOC(=O)CC1C(COC(=O)NC)OC(n2cnc3c(NC(=O)Nc4ccccc4)ncnc32)C1O[Si](C)(C)C(C)(C)C (centres undefined) | 48.1%
54 | CN1C(=O)N(C)C2Nn3c(s/c(=C\c4ccccc4)c3=O)=NC21 (centres undefined) | 99.7%
55 | COc1cc(C(=O)c2cc(C)c3[nH]c4ccc(C)cc4c3c2C)cc(OC)c1OC | -2.71% (active)
56 | CC(=O)N1CCN(c2ccc(OCC3CO[C@](Cn4ccnc4)(c4ccc(Cl)cc4Cl)O3)cc2)CC1 (some centres undefined) | 84.4%

Row | SMILES | growth
57 | CN1CCN(Cc2ccc(NC(=O)c3cncc(C#Cc4cnccc4C#N)c3)cc2C(F)(F)F)CC1 | 74%
58 | CCOC(=O)/C(C#N)=C\Nc1ccc2ncnc(Nc3ccc(Cl)cc3Cl)c2c1 | 85.4%
59 | Cn1cc(C(=O)c2nc(-c3cn(C)c4ccc(F)cc34)no2)c2cc(F)ccc21 | 102%
60 | c1cc(-c2nnc(SSc3ncnc4nc[nH]c34)o2)ccn1 | 27.3%
61 | CN(C)CC#Cc1ccc2ncc(C#N)c(Nc3ccc(F)c(Cl)c3)c2c1 | 42.9%
62 | C#Cc1cccc(NC(=O)Nc2ccccc2NC(=O)CCl)c1 | -2.56% [8.25 µM] (active)
63 | COc1ccc2c(c1OC)C(=O)O[C@H]2[C@H]1c2c(cc3c(c2OC)OCO3)CCN1C | 84.7%
64 | Cc1ccc2c(-c3cc(-c4ccccc4)nc(N)c3C#N)cc(=O)oc2c1 | 95.2%
65 | C[C@]12CC[C@@H]3c4cc(OC(F)F)c(OS(N)(=O)=O)cc4CC[C@H]3[C@@H]1CC[C@@H]2O | -1.45% (active)
66 | CC(=O)Oc1ccccc1C(=O)N=C1[Se]CCCN1C(=O)c1ccccc1OC(C)=O | 29%
67 | N#Cc1c(-c2ccc(Cl)cc2)nc2c(c(-c3ccccc3)nn2-c2ccccc2)c1-c1ccc(O)cc1 | 57.9%
68 | CC(=O)c1ccc(Nc2nc(C(C)=O)c(C)s2)cc1 | 105%
69 | O=C(CCCCCCSc1nc(-c2ccccc2)cc(-c2ccccc2)n1)NO | 0.776% (active)
70 | Brc1ccc2[nH]cc(-c3nc(-c4c[nH]c5ccncc45)cs3)c2c1 | 14.1%
71 | COc1cc(C(=O)/C=C/c2c(Cl)nc3sccn23)cc(OC)c1OC | 81.4%
72 | N/C(=N\c1nc2ccccc2s1)NC(=O)Nc1cccc2ccccc12 | -7.24% (active)
73 | NC1CCN(c2nc(Nc3cccc(C(F)(F)F)c3)c3c(=O)[nH]ccc3n2)CC1 | -30.8% (active)
74 | COc1ccc(/C=N/Nc2cc(=O)[nH]c3ccc(Cl)cc23)cc1 | 78%
